PubChem BioAssay (Tox21)
Records with an inconclusive call do not appear. Where a call stands in place of a potency, no number is given. Values without a mark were called inactive. Active and inactive are the calls of the source. Unless noted, calls come from the whole dose curve; as a rule, active = well fitted curve in the direction sought with a large enough effect in the repeat runs; inconclusive = weak or mixed curves; inactive = no such curve, though single readings can be large; an effect the other way counts as inactive or inconclusive.

Legend:
[1] = qHTS assay to identify small molecule antagonists of the thyroid receptor (TR) signaling pathway - cell viability counter screen (AID 743064); note: nearly all actives have a fitted effect of over 50% in size; note: potency is the fitted concentration of half-maximal effect
Method in brief: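 GH3.TRE-Luc rat pituitary cells carrying a TRE-luciferase reporter were treated with compound plus 1 nM T3 (final) for 23.5 h at 37 °C. Viability was then read in the same wells by CellTiter-Fluor fluorescence after a further 30 min.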

[2] = qHTS assay to identify small molecule antagonists of the thyroid receptor (TR) signaling pathway (AID 743065); note: nearly all actives have a fitted effect of over 55% in size; note: potency is the fitted concentration of half-maximal effect
Method in brief: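 Antagonism measured as loss of luciferase signal in GH3 cells stably carrying a TRE-luciferase reporter, co-treated with compound and T3 (1 nM final) for 23.5 h at 37 C. Viability was read in the same well by CellTiter-Fluor.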

[3] = system: thyroid hormone receptor (rat, GH3 cells); test: qHTS assay to identify small molecule agonists of the thyroid receptor (TR) signaling pathway (AID 743066; calls by dose curve; note: potency is the fitted concentration of half-maximal effect)
[4] = qHTS assay to identify small molecule antagonists of the estrogen receptor alpha (ER-alpha) signaling pathway - cell viability counter screen (AID 743074; calls by dose curve;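 note: HEK293 cells carrying ER-alpha-UAS-bla reporter stimulated with 17beta-estradiol; nearly all actives have a fitted effect of over 45% in size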)
[5] = target: Estrogen receptor (Homo sapiens) (UniProt P03372); test: qHTS assay to identify small molecule agonists of the estrogen receptor alpha (ER-alpha) signaling pathway (AID 743075; calls by dose curve;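 note: HEK293 GripTite cells with ER-alpha and UAS-driven beta-lactamase reporter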)
Sequence of Estrogen receptor (Homo sapiens) (P03372 whole entry, looked up): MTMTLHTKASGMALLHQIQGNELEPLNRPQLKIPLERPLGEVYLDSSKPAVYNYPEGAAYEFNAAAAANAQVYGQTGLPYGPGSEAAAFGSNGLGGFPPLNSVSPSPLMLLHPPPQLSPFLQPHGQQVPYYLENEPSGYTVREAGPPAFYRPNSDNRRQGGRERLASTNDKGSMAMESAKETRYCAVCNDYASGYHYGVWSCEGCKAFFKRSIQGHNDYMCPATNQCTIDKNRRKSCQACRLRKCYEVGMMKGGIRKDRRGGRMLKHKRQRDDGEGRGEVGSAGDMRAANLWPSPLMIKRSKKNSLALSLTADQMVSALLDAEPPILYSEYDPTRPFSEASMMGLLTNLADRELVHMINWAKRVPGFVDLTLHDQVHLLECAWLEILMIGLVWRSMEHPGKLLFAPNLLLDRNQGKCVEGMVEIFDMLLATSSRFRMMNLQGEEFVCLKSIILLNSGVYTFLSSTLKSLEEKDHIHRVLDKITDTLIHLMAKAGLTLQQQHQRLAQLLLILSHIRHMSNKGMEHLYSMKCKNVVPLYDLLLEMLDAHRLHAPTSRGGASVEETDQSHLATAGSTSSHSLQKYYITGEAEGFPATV

[6] = target: Estrogen receptor (Homo sapiens) (UniProt P03372); test: qHTS assay to identify small molecule agonists of the estrogen receptor alpha (ER-alpha) signaling pathway using the BG1 cell line (AID 743079); details: BG1Luc4E2 cells, ERE-luciferase agonist, 22 h; activation: at 70.3 µM (top of the series); note: nearly all actives have a fitted effect of over 20% in size
[7] = qHTS assay to identify small molecule antagonists of the estrogen receptor alpha (ER-alpha) signaling pathway using the BG1 cell line (AID 743080; calls by dose curve;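 note: BG1 cells stimulated with 17beta-estradiol alongside compound; nearly all actives have a fitted effect of over 25% in size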)
Method in brief: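 BG1-Luc-4E2 cells (endogenous full-length ER-alpha, 4xERE luciferase) hormone-starved 5 days in charcoal-stripped FBS, plated 4,000/well for 24 h, then compound plus 17beta-estradiol for 21.5 h at 37 C; ONE-Glo luminescence read.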

[8] = qHTS assay to identify small molecule antagonists of the estrogen receptor alpha (ER-alpha) signaling pathway using the BG1 cell line - cell viability counter screen (AID 743081);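 note: compound given together with 17beta-estradiol as the ER stimulus; nearly all actives have a fitted effect of over 45% in size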; note: potency is the fitted concentration of half-maximal effect
[9] = qHTS assay to identify aromatase inhibitors - cell viability counter screen (AID 743084);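 note: cells stimulated with testosterone during compound exposure; nearly all actives have a fitted effect of over 55% in size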; note: potency is the fitted concentration of half-maximal effect
[10] = target: Aryl hydrocarbon receptor (Homo sapiens) (UniProt P35869); test: qHTS assay to identify small molecule that activate the aryl hydrocarbon receptor (AhR) signaling pathway (AID 743085); note: nearly all actives have a fitted effect of over 15% in size; note: potency is the fitted concentration of half-maximal effect;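 for activation: HG2L7.5c1 human HepG2 liver cells with stably integrated DRE-driven firefly reporter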
Sequence of Aryl hydrocarbon receptor (Homo sapiens) (P35869 whole entry, looked up): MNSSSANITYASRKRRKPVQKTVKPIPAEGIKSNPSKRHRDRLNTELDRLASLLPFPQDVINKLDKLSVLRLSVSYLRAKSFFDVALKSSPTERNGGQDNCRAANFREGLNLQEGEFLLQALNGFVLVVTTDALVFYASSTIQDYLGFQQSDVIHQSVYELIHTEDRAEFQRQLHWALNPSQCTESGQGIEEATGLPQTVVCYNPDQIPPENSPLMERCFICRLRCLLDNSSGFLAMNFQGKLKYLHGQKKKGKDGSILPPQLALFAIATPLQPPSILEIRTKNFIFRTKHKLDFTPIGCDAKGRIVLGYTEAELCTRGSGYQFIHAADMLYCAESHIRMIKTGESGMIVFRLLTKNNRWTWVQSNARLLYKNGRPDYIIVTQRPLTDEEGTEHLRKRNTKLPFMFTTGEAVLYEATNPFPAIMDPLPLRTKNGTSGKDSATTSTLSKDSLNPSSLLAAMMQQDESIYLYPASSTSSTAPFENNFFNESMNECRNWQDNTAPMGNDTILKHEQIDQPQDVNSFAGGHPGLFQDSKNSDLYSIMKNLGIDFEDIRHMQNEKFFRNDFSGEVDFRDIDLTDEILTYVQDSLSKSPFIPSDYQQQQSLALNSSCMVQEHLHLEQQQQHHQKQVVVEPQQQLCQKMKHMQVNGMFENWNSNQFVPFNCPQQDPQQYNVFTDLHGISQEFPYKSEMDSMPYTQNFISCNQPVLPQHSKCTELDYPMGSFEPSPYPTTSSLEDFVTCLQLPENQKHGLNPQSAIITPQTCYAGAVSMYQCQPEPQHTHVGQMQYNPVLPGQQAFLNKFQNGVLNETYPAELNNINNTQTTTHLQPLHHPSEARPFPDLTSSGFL
Method in brief: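 HepG2 cells (HG2L7.5c1) stably carrying a firefly luciferase reporter driven by 20 dioxin responsive elements were exposed to compound for 24 h at 37C after a 5 h settling period; luminescence rise (ONE-Glo) indicated activation.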

[11] = qHTS assay to identify small molecule that activate the aryl hydrocarbon receptor (AhR) signaling pathway - cell viability counter screen (AID 743086); note: nearly all actives have a fitted effect of over 45% in size; note: potency is the fitted concentration of half-maximal effect
Method in brief: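 Cytotoxicity counter screen: CellTiter-Fluor signal (30 min, 37 C) in 4000 HepG2 cells/well carrying the DRE-luciferase reporter, following 24 h compound exposure at 37 C.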

[12] = qHTS assay to identify small molecule phospholipidosis (PLD) inducers (AID 1259344; active = well fitted curve in the direction sought with a large enough effect; an effect the other way counts as inactive or inconclusive)
Method in brief: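 Fluorescent phospholipid staining (LipidTOX Red) measured by automated microscopy in fixed HepG2 cells after 24 h treatment; nuclei counterstained with Hoechst 33342; amiodarone as reference inducer.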

[13] = target: Nuclear receptor subfamily 1 group I member 2 (Rattus norvegicus) (UniProt Q9R1A7); test: Rat pregnane X receptor (rPXR) activation by small molecules, qHTS assay (AID 1346983); details: rPXR luciferase reporter cells, One-Glo luminescence, 24 h; max activation: active compounds read high; note: nearly all actives have a fitted effect of over 20% in size
Sequence of Nuclear receptor subfamily 1 group I member 2 (Rattus norvegicus) (Q9R1A7 whole entry, looked up): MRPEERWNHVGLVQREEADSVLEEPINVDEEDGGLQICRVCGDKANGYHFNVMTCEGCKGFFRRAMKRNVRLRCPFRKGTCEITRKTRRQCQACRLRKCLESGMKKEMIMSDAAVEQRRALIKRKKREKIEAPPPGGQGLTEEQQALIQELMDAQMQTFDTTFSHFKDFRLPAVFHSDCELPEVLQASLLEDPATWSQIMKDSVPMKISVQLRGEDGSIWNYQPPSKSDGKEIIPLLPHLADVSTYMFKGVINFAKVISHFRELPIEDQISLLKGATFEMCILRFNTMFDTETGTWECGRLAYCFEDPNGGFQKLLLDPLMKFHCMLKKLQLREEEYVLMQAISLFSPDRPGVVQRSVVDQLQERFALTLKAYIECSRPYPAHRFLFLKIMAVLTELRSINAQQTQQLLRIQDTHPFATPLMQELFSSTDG
Method in brief: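 Luminescent readout (One-Glo luciferase, 30 min room temperature) followed 24 hr compound treatment at 37 C of rPXR cells plated 2,000 per well and preincubated 5hr; qHTS format with compounds delivered in DMSO.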

[14] = target: Nuclear receptor subfamily 1 group I member 2 (Homo sapiens) (UniProt O75469); test: CYP3A4 induction through human pregnane X receptor (PXR) by small molecules, qHTS assay (AID 1346984); note: nearly all actives have a fitted effect of over 40% in size
Method in brief: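 DPX-2 HepG2 cells carrying a PXR response element and CYP3A4-promoter luciferase construct, treated with compounds 24 hr at 37C. Then P450-Glo CYP3A4 Luciferin-IPA substrate (3uM final) for 3 hr at 37C, One-Glo added, luminescence read.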

[15] = target: Nuclear receptor subfamily 1 group I member 2 (Homo sapiens) (UniProt O75469); test: Human pregnane X receptor (PXR) activation by small molecules, qHTS assay (AID 1346985); note: nearly all actives have a fitted effect of over 40% in size
Method in brief: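 DPX-2 cells (HepG2 co-transfected with a PXR response element and a CYP3A4-promoter luciferase construct) were seeded at 2,000 per well, rested 5 hr at 37C, then exposed to DMSO-dissolved compounds for 24 hr. Activation was read as luciferase luminescence.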

Aromatase (Homo sapiens) = Aromatase (Homo sapiens) (UniProt P11511); test: qHTS assay to identify aromatase inhibitors (AID 743083); note: nearly all actives have a fitted effect of over 55% in size
Sequence of Aromatase (Homo sapiens) (P11511 whole entry, looked up): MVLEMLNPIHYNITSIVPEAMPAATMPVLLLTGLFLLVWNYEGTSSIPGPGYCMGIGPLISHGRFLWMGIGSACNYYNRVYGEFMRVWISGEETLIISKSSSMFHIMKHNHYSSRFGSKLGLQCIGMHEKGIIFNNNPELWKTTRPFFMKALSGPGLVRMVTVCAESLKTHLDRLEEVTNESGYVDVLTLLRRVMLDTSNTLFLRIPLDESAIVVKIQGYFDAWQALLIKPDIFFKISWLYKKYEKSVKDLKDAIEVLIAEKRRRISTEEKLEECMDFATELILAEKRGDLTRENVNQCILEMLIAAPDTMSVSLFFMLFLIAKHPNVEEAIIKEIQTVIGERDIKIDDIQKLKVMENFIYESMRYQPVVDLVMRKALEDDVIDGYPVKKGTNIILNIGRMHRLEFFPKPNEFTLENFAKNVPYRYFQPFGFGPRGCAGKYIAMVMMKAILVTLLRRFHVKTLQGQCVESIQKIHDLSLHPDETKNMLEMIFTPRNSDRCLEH

[16] = target: Peroxisome proliferator-activated receptor gamma (Homo sapiens) (UniProt P37231); test: qHTS assay to identify small molecule agonists of the peroxisome proliferator-activated receptor gamma (PPARg) signaling pathway (AID 743094; active = well fitted activation curve with a large enough effect in the signal ratio in the repeat runs, not every such curve was filed as active; the % refers to the signal ratio)
Sequence of Peroxisome proliferator-activated receptor gamma (Homo sapiens) (P37231 whole entry, looked up): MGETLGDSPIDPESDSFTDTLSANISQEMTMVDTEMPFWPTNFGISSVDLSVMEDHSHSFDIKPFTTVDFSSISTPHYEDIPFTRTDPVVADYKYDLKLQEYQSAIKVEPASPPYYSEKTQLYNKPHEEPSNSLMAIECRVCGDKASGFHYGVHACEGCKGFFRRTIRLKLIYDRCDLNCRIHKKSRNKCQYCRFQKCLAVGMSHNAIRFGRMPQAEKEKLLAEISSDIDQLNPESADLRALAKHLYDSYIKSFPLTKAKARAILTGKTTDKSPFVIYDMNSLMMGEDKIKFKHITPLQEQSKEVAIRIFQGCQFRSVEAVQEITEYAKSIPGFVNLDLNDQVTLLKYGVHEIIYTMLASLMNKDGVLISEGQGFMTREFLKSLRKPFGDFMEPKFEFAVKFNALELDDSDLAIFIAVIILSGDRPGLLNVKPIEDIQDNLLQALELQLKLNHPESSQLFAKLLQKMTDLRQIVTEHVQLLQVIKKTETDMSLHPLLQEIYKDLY
Method in brief: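 GeneBLAzer PPARg UAS-bla HEK293H cells were plated, rested 5 h, then exposed to compounds for 17 h at 37C. Beta-lactamase activity was read by LiveBLAzer B/G FRET substrate fluorescence after 1 h at room temperature.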

| SMILES | Potency [1] | Potency [2] | Potency [3] | Potency [4] | Potency [5] | Potency [6] | Potency [7] | Potency [8] | Potency [9] | Potency [10] | Potency [11] | Potency [12] | max activation [13] | Potency [14] | Potency [15] | Potency (Aromatase (Homo sapiens)) | Potency [16] |
| --- | --- | --- | --- | --- | --- | --- | --- | --- | --- | --- | --- | --- | --- | --- | --- | --- | --- |
| NC(=S)N=Nc1ccc(NN=C(N)N)cc1 | 23.7 µM (active) | 26.6 µM (active) | inactive | inactive | inactive | inactive | inactive | 26.6 µM (active) | 23.7 µM (active) | 11.9 µM (active) | 29.8 µM (active) | inactive | -0.862% | inactive | inactive |  |  |
| CCCCC[C@H](O)/C=C/[C@@H]1[C@H]2C/C(=C/CCCC(=O)O)O[C@H]2C[C@H]1O | inactive | inactive | inactive | inactive |  | inactive |  |  | inactive | inactive |  | inactive | -0.736% | inactive | inactive | inactive | inactive |
| C=C(NC(=O)C(=C)NC(=O)c1csc(C2=N[C@@H]3c4csc(n4)[C@H]4NC(=O)c5csc(n5)[C@H]([C@](C)(O)[C@@H](C)O)NC(=O)[C@H]5CSC(=N5)C(=CC)NC(=O)C([C@@H](C)O)NC(=O)c5csc(n5)[C@]3(CC2)NC(=O)[C@H](C)NC(=O)C(=C)NC(=O)[C@H](C)NC(=O)C([C@@H](C)CC)NC2C=Cc3c([C@H](C)O)cc(nc3C2O)C(=O)O[C@@H]4C)n1)C(N)=O (stereo partly drawn) | 8.04 µM (active) | 12.7 µM (active) | 5.69 µM (active) | inactive |  | inactive | inactive |  | 11.4 µM (active) | inactive | inactive | inactive | -3.21% | inactive | inactive | inactive |  |
| CCCCCCCCCCCCCCCCCC(=O)OC[C@@H](O)[C@H]1OC[C@H](O)[C@H]1O | inactive | inactive | inactive | inactive |  |  |  | inactive | inactive | inactive | inactive | inactive | -0.713% | inactive | inactive | inactive | inactive |
| CC(=O)Nc1c(I)c(C(=O)O)c(I)c(N(C)C(C)=O)c1I | inactive | inactive | inactive | inactive |  |  |  | inactive | inactive | inactive | inactive | inactive | -0.923% | inactive | inactive | inactive | inactive |
| O=C(O)c1nc(=O)[nH]c(=O)[nH]1 | inactive | inactive | inactive | inactive |  |  |  | inactive | inactive | inactive | inactive | inactive | -2.15% | inactive | inactive | inactive |  |
| O=C1CCC(=O)N1CO | inactive | inactive | inactive | inactive |  |  |  | inactive | inactive | inactive | inactive | inactive | -2.21% | inactive | inactive | inactive | inactive |
| C[C@H](N)C(=O)N[C@@H](C)P(=O)(O)O | inactive | inactive | inactive | inactive | inactive | inactive | inactive | inactive | inactive | inactive | inactive | inactive | -2.51% | inactive | inactive | inactive | inactive |
| COc1c(O[C@@H]2O[C@H](CO)[C@@H](O)[C@H](O)[C@H]2O)cc2c(c1OC)-c1ccc(SC)c(=O)cc1[C@@H](NC(C)=O)CC2 | inactive | inactive | inactive | inactive |  |  |  | inactive | inactive | inactive | inactive | inactive | -2.99% | inactive | inactive | inactive | inactive |
